This is a sample that favours compounds with a hit; in the whole collection about 21% have one here.
CYP2C19 inhib: human CYP2C19 inhibition. 96,000 compounds, 21% hits. P33261. inhibition, % at 5 µM. AID 778. CYP2C19 Supersomes, luciferin-H EGE luminescence, 30 min;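 active means CYP2C19 inhibition above a set limit at 5 µM in the primary screen, cut at about 50% in these data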;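 further: plate controls were negative control wells for no effect and 2.5 mM tranylcypromine positive control for full effect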
Target sequence (P33261 whole entry, looked up): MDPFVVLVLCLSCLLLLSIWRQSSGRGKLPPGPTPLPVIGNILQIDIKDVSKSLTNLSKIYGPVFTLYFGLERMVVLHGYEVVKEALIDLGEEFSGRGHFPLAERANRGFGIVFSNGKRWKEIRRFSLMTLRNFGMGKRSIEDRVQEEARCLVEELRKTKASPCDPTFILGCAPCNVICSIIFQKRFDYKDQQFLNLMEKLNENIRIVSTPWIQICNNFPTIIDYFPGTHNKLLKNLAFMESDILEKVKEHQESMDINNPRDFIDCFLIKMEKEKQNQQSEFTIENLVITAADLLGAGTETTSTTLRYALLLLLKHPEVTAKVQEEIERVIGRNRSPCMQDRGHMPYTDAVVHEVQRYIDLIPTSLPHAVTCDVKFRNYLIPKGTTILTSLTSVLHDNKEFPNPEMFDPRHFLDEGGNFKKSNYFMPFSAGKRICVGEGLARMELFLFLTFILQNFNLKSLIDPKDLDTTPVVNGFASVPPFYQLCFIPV
MRP reversal: MRP-mediated drug resistance reversal; 85,000 compounds, 0.04% hits; AID 602; H69AR cells + 2 uM doxorubicin, CellTiter-Glo, 72 h; differential viability (reversal), % at 10 µM;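 active means viability drop by adding the cancer drug above about 55%, with treated viability meeting a 40% cutoff, limit read from the data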;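 further: viability without doxorubicin minus viability with 2 µM doxorubicin for each compound; larger differential means the compound sensitizes cells more to doxorubicin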
CYP2C9 act: activators of human CYP2C9; AID 1024; activation factor at 5 µM; P11712; 96,000 compounds, 1.4% hits; recombinant CYP2C9, luciferin-H conversion, luminescence; stronger effect = higher value; factor 1 = untreated enzyme, 0 = blocked;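 active means activation factor of 2 or more for CYP2C9 at a 5 µM dose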;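 further: 0 = sulfaphenazole-blocked wells and 1 = vehicle-only wells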
CYP2C19 activ: increases human CYP2C19 enzyme activity. P33261. 96,000 tested, under 10 active. recombinant CYP2C19, luciferin-H EGE luminescence; stronger effect = higher value; 0 = fully inhibited enzyme, 1 = untreated enzyme. activation factor at 5 µM;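 active means activation factor of at least 2 at 5 µM in the primary screen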;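 further: 0 = wells with 2.5 mM tranylcypromine and 1 = vehicle-only wells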
MRP1 act: activates MRP-1. 140,000 compounds, 0.61% hits. viability increase, % at 10 µM. AID 799. H69AR cells + doxorubicin, viability rescue, CellTiter-Glo;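 active means viability gain under doxorubicin at or above a set limit, the compound median plus 3 SD, cut at about 4.7% in these data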;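 further: MRP-1 overexpressing cells given doxorubicin 25 µM after compound pretreatment; 18-22 h compound pretreatment then 72 h with doxorubicin before readout; 0% = doxorubicin-only wells and 100% = vehicle-treated cells without doxorubicin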
CYP2C9 inhib: human CYP2C9 inhibition | CYP2C9 Supersomes, luciferin-H conversion, luminescence | inhibition, % at 5 µM | 96,000 compounds, 20% hits | AID 777;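 active means blocking of liver enzyme CYP2C9 beyond about 50% at 5 µM, limit read from the data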
An asterisk follows results filed as active; . = no result shown.

SMILES	CYP2C19 inhib	MRP reversal	CYP2C9 act	CYP2C19 activ	MRP1 act	CYP2C9 inhib
COc1cc2c(O)c3c(c(-c4ccc5c(c4)OCO5)c2cc1OC)C(=O)OC3	19	1	0.3	0.8	-6	68*
O=S(=O)(c1ccc(Cl)cc1)c1cnc(-c2cccnc2)nc1-c1ccccc1	52*	.	0.6	0.5	-1	40
CCOC(=O)CSc1nnnn1-c1cccc2ccccc12	.	-3	.	.	-3	.
Cc1cc(C)c2nc(Cl)c(CN(Cc3ccco3)C(=O)Nc3ccccc3C)cc2c1	14	.	0.2	0.9	-2	75*
CC1(C)NC(=O)N(CCCSc2ccc(Cl)cc2)C1=O	93*	12	0.4	0.1	0	62*
CCOc1ccc(NC(=O)Cn2nnc(C(=O)NCc3ccccc3OC)c2N)cc1	12	1	2.1*	0.9	0	-113
Cn1c(O)c(N=NC(=O)Cn2c(C(F)(F)F)nc3ccccc32)c2ccccc21	.	.	.	.	-3	.
CCN1C(=O)NC(c2cccnc2)C(C(=O)OC)=C1C (stereo not given)	0	6	1	1	-1	1
COCC(C)n1c(C)cc(C(=O)COc2ccc(S(=O)(=O)N3CCOCC3)cc2Cl)c1C (stereo not given)	51*	-21	0.4	0.5	1	58*
CCCCCCCCCOC(=O)C[n+]1csc(CCO)c1C	76*	.	0.9	0.2	0	7
CCC12CN3CC(CC)(CN(C1)C3c1c(O)ccc3ccccc13)C2=O (stereo not given)	54*	20	0.9	0.5	-2	14
CC(C)Cn1c(Cc2ccccc2)n[nH]c1=S	40	-3	1.2	0.6	-4	-23
COc1ccc(C(=O)Nc2ccccc2C(=O)O)cc1Cl	.	.	.	.	-1	.
N#CC1=C(N)Oc2n[nH]c(-c3ccccc3)c2C1c1cccc(OC(=O)N2CCOCC2)c1 (stereo not given)	19	14	0.4	0.8	-2	57*
O=C(NC1CCCC1)C(c1ccc(F)cc1)N(Cc1ccc(Cl)cc1)C(=O)CCl (stereo not given)	.	.	.	.	-5	.
COC(=O)/C=C1/N/C(=N\c2nc(C)cc(C)n2)N(c2ccc(Cl)cc2)C1=O	.	.	.	.	-3	.
O=C(O)C1C2C=CC(C2)C1C(=O)NCCc1ccncc1 (stereo not given)	78*	5	0.8	0.2	1	23
COc1cccc(C(=O)N2CCN(C3CCN(Cc4ccccc4)CC3)CC2)c1	-6	4	1.1	1.1	0	-6
c1ccc(OCCCCN2CCOCC2)cc1	36	18	1	0.6	-1	1
O=C(N/N=C/c1c[nH]c2ccccc12)c1ccn(Cc2ccc(Cl)cc2)n1	65*	.	1	0.4	-2	2
COC(=O)C(/C=N/OCc1ccc([N+](=O)[O-])cc1)NC(=O)c1cccc(Cl)c1 (stereo not given)	79*	-2	0.4	0.2	-1	61*
Brc1c(OCCOCCn2cncn2)ccc2ccccc12	99*	9	0.1	0	0	95*
COc1ccccc1-c1cc(C(=O)N/N=C/c2ccc(C)s2)c2ccccc2n1	75*	.	0	0.3	-2	100*
O=C(COC(=O)c1ccc2c(c1)OCCO2)NCCC1=CCCCC1	38	9	0.7	0.6	0	35
COc1cc2c(cc1OC)CN(C(=O)CCCN1C(=O)c3ccccc3C1=O)CC2	-8	7	1	1.1	0	1
SMILES	CYP2C19 inhib	MRP reversal	CYP2C9 act	CYP2C19 activ	MRP1 act	CYP2C9 inhib
O=C(Nc1nccs1)c1ccccc1N=Cc1ccccc1	93*	.	0.2	0.1	-1	80*
Cc1ccc(CCNC(=O)CCSCc2ccc(Cl)cc2)cc1	.	.	.	.	1	.
Cc1ccccc1NC(=O)C1CCCN(S(=O)(=O)c2cnc[nH]2)C1 (stereo not given)	64*	-7	0.4	0.4	-2	56*
CCCSc1nnc(C(C)C)n1N	-15	-10	1.1	1.1	0	-11
COc1cc2oc(=O)c3c(c2cc1OCC(=O)c1c(C)n(C)c2ccccc12)CCCC3	.	.	.	.	-3	.
Cc1cc([N+](=O)[O-])ccc1NCc1ccc2ccccc2c1	36	.	0.2	0.6	1	77*
O=C(CSCCNS(=O)(=O)c1ccccc1)Nc1ccccc1	92*	14	0.5	0.1	0	50
C=CCOC(=O)C1=C(C)NC(=S)NC1c1cccs1 (stereo not given)	.	.	.	.	-4	.
CCCCOc1ccc(-c2cc(C(=O)NNC(=S)NCC)c3ccccc3n2)cc1	20	.	0.8	0.8	-2	22
C=CCn1c(SCC(=O)Nc2ccc3c(c2)OCO3)nnc1-c1ccccc1OC	83*	9	0.1	0.2	-2	89*
CCCCC(=O)Nc1cccc2c1C(=O)N(c1ccccc1)C2=O	51*	-2	0.3	0.5	-1	67*
COc1ccc(C2C(C(=O)OCC3CCCO3)=C(C)NC3=C2C(=O)CC(c2ccco2)C3)cc1O (stereo not given)	18	7	0.7	0.8	-2	33
Cc1cccc(NC(=O)CCC(=O)N/N=C/c2ccco2)c1	.	.	.	.	-1	.
COc1ccc(N/C(=C(/C(Cl)=C(Cl)Cl)[N+](=O)[O-])n2nnc3ccccc32)cc1OC	10	-11	0.7	0.9	-6	26
Cc1cc(C)n2nc(SCC(=O)c3ccccc3)nc2n1	59*	.	0.7	0.4	-3	29
Cc1ccc2c(c1)N(CCC(=O)NCc1cccnc1)C(=O)CO2	44	-5	0.8	0.6	-1	20
O=C(C1CCCN1S(=O)(=O)c1cccc2cccnc12)N1CCn2c1nc1ccccc12 (stereo not given)	0	-8	0.4	1	-3	58*
CCn1cc(C(=O)C(F)(F)F)c2ccccc21	7	.	2.3*	0.9	0	-131
Cc1onc(-c2ccccc2)c1C(=O)OCC(=O)c1ccccc1	69*	15	0.5	0.3	-1	54*
O=C(CN1C(=O)CNC1=O)Nc1cccc(C(F)(F)F)c1	-3	3	1	1	-1	-3
O=S(=O)(NCc1ccco1)c1ccc(S(=O)(=O)N2CCCCC2)cc1	.	8	.	.	-2	.
O=[N+]([O-])c1ccc(N/N=C2/CCCCC2c2ccccn2)cc1 (stereo not given)	.	.	.	.	-3	.
CN1CCN(CCCNC(=O)c2ccc3c(c2)N(Cc2ccccc2)CCS3)CC1	-8	0	1	1.1	-1	0
CCOC(=O)C1=C(CSc2nc3ccccc3s2)NC(=O)NC1c1cc(C)ccc1C (stereo not given)	68*	.	0.2	0.3	3	78*
CCN(CC)S(=O)(=O)c1cccc(C(=O)N[C@H](C(=O)O)C(C)C)c1	-16	3	1.1	1.2	0	-6
O=C(CCS(=O)(=O)c1ccc(Br)cc1)N1CCN(c2ccccc2Cl)CC1	71*	1	1	0.3	0	-2
O=C(NCCCc1ccccc1)c1ccccc1	49	20	0.9	0.5	-3	12
